# Some of the results follow. A number with no mark means an inactive call. Rule as the data show it: active = inhibition above about 50%; inactive = the rest.
# Target: Apelin receptor (Homo sapiens) (UniProt P35414)
# Assay: APJ antagonists blocking beta-arrestin recruitment, confirmation, cell-based, luminescence, single concentration, uHTS hits (AID 2766)
# Details: antagonist mode, at 20 µM, active compounds read high
# Apelin receptor (Homo sapiens), sequence (P35414 whole entry, looked up): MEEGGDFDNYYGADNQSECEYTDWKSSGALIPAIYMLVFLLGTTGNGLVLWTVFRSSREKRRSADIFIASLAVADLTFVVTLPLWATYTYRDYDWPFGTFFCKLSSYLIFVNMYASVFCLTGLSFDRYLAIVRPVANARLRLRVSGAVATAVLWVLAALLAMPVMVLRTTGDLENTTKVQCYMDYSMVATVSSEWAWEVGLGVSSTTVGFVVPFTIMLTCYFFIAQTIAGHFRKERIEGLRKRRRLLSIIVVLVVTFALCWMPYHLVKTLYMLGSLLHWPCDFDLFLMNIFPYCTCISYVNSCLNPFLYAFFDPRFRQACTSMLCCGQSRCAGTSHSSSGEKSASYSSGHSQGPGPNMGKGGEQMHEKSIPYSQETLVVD
structure (smiles),measurement,value
CCOC(=O)c1c(N)n(Cc2ccccc2)c2nc3ccccc3nc12,inhibition,35%

# From PubChem BioAssay AID2766 (Sanford-Burnham Center for Chemical Genomics, 2010)
